An excerpt weighted towards active compounds, which were near 19% of everything screened.
Chronic BCR inh: inhibitors of chronic active B-cell receptor signaling; Potency, µM (doses to about 46.1 µM), most hits filed as inhibitors; ABC-DLBCL IkBa-CBG/CBR reporter, luminescence ratio, 4 h; 340,000 tested, 0.05% active; active = well fitted inhibition curve with a large enough effect in the signal ratio, with a control signal flat, not every such curve was filed as active; inconclusive = small, poorly fitted or top-dose-only effect, or effect the other way, or a change in a side signal; the % refers to the signal ratio
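Compounds up to 46 uM were incubated four hours with TMD8 cells whose green CBG68 luciferase is fused to IkappaBalpha; red CBR luminescence normalised the signal, and concentration-effect curves were fitted to fusion, red and ratio data.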
SW480 rereplic: induces DNA re-replication in SW480 colon adenocarcinoma cells. Potency, µM (highest dose often 46.1 µM), most hits filed as activators. SW480 DNA re-replication, Hoechst DNA content imaging, 48 h. 340,000 tested, 1.8% active; also: nearly all actives have a fitted effect of over 55% in size
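DNA re-replication was detected as more nuclei of elevated Hoechst intensity after 48 hr exposure to compound (23 nL pinned per well of 250 cells).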
TDP1 cell noCPT: qHTS for Inhibitors of human tyrosyl-DNA phosphodiesterase 1 (TDP1): qHTS in cells in absence of CPT; DT40 Tdp1-/- hTDP1 cells, no CPT, ATP luminescence, 48 h; Potency, µM (doses to about 46.2 µM), actives largely listed as inhibitors; 420,000 tested, 15% active; AID 686978, 2013; also: nearly all actives have a fitted effect of over 55% in size
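Luminescent ATP content (CellTiter-Glo) served as the growth readout. Knockout chicken DT40 cells expressing human TDP1 were exposed to compounds without camptothecin for a minimum 48 hr at 37 °C.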
IL1B secr inh: blocks inflammasome-driven IL-1 beta release; activity change, % at 57.5 µM; AID 743279; THP-1 LPS/ATP IL-1B secretion, AlphaLISA, 16 h; active compounds read low; 360,000 tested, 4.7% active; in the data active = activity change below about -50%; inconclusive = mostly about -30% to -49%
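Secreted IL-1B measured by AlphaLISA bead assay after 16 h compound exposure of THP-1 cells; compounds (final up to 57.5 uM) added 1 h before LPS (250 ng/mL) and ATP (1.25 mM) stimulation; lower signal means less secretion.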
DT40 TDP1 CPT: DT40-hTDP1 cell growth loss with CPT; AID 686979; Potency, µM (top dose mostly 46.2 µM), actives largely listed as inhibitors; chicken DT40 Tdp1-/-;hTDP1 cells + 20 nM CPT, ATP luminescence, 48 h; 420,000 tested, 12% active; also: nearly all actives have a fitted effect of over 55% in size
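Chicken DT40 Tdp1-/- cells complemented with human TDP1, 400 cells/well, exposed to compounds plus 20 nM camptothecin for at least 48 h at 37 C; viability read as ATP content by CellTiter-Glo luminescence.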
MCF10A rereplic: DNA re-replication induction in MCF 10a cells; MCF 10A DNA re-replication, Hoechst nuclear intensity, 48 h; Potency, µM (highest dose often 46.1 µM), actives largely listed as activators; 350,000 tested, 2.9% active; AID 624296; also: nearly all actives have a fitted effect of over 50% in size
Large screens that a line does not name were inactive; ! = not active in a repeat. Unless noted, calls follow the shape of the dose curve; as a rule, active = well fitted curve in the direction sought with a large enough effect; inconclusive = small, poorly fitted or top-dose-only effect, or another doubt; inactive = no such curve, though single readings can be large; an effect the other way counts as inactive or inconclusive.

Cc1cc(C(=O)N[C@@H](c2ccccc2)[C@]2(C)C[C@H]2[C@@H](C)C(=O)Nc2ccc3ccccc3c2)no1	TDP1 cell noCPT inconclusive, DT40 TDP1 CPT inconclusive
COc1ccc(-c2[nH]ncc2/C=N\NC(=O)c2ccc(C(C)(C)C)cc2)cc1OC	TDP1 cell noCPT 26µM, DT40 TDP1 CPT inconclusive
COc1ccc2c(c1)c1c(c(=O)n(-c3ccc(OC)c(OC)c3)c(=O)n1Cc1ccc(F)cc1)n2C	none (no result: Chronic BCR inh, SW480 rereplic, IL1B secr inh, MCF10A rereplic)
CCCN(C(=O)c1c(CC)noc1C)c1c(N)n(Cc2ccccc2)c(=O)[nH]c1=O	none
CN[C@@H](C)C(=O)NC[C@H]1O[C@@H](n2cnc3c(N)ncnc32)[C@H](O)[C@@H]1O	SW480 rereplic inconclusive
CC(=O)Nc1ccc(NC(=O)c2ccc(OCc3c(C)noc3C)cc2)cc1	none
CCC1CN(C(=O)N2CCC(C(=O)Nc3ccccc3F)CC2)c2ccccc2O1 (stereo not given)	TDP1 cell noCPT 23µM!, DT40 TDP1 CPT inconclusive
NS(=O)(=O)c1ccc(Nc2nc(-c3ccc(F)cc3)cs2)cc1	TDP1 cell noCPT 21µM, IL1B secr inh -88, DT40 TDP1 CPT 18µM, MCF10A rereplic inconclusive
N[C@@H](Cc1cc(CP(=O)(O)O)cc(-c2ccccc2Cl)c1)C(=O)O	none (no result: Chronic BCR inh, SW480 rereplic, IL1B secr inh, MCF10A rereplic)
Clc1ccc(CN=C(Nc2ccccc2)NC2CCCCC2)cc1	Chronic BCR inh inconclusive, SW480 rereplic inconclusive, TDP1 cell noCPT 23.1µM, DT40 TDP1 CPT 18.4µM, MCF10A rereplic inconclusive (no result: IL1B secr inh)
COCCn1cnc2c1c(=O)n(CC(=O)NC(=O)NC(C)(C)C)c(=O)n2Cc1ccccc1	none
CCOC(=O)c1ccc(NC(=O)CSc2nc3ccccc3c(=O)n2CCC(=O)NC2CCCCC2)cc1	none (no result: SW480 rereplic, IL1B secr inh, MCF10A rereplic)
Cc1ccccc1-c1cc(=O)c2ccccc2o1	SW480 rereplic inconclusive, TDP1 cell noCPT inconclusive, DT40 TDP1 CPT 21µM, MCF10A rereplic inconclusive
CCn1c(NC(=O)c2ccc(C)cc2)c2ccccc2nc1=O	Chronic BCR inh inconclusive, IL1B secr inh inconclusive
Cc1ccc(NC(=O)c2sc3nc(-c4ccc(F)cc4)cn3c2C)c(C)c1	TDP1 cell noCPT inconclusive (no result: Chronic BCR inh, SW480 rereplic, IL1B secr inh, MCF10A rereplic)
CCOc1ccc(NC(=O)CSc2nccn2C2CCCC2)cc1	TDP1 cell noCPT inconclusive (no result: SW480 rereplic, IL1B secr inh, MCF10A rereplic)
COc1ccccc1-c1cc(C(F)(F)F)nc(S(=O)(=O)CCCC(=O)N2CCCCC2C)n1 (stereo not given)	Chronic BCR inh inconclusive, SW480 rereplic inconclusive, TDP1 cell noCPT 4.11µM, IL1B secr inh -97.1, DT40 TDP1 CPT 4.11µM, MCF10A rereplic 3.98µM
N#CC1=C(N)NC(SCc2ccc(Cl)cc2)=C(C#N)C12CCCCC2	TDP1 cell noCPT inconclusive, DT40 TDP1 CPT inconclusive, MCF10A rereplic inconclusive
CC(=O)Nc1ccc(S(=O)(=O)Nc2ccc(S(=O)(=O)Nc3nc(C)cc(C)n3)cc2)cc1	none
O=C(COc1cccc(Cl)c1)Nc1nc(-c2ccc(S(=O)(=O)N3CCOCC3)cc2)cs1	TDP1 cell noCPT 11.6µM, DT40 TDP1 CPT 20.6µM, MCF10A rereplic inconclusive
CCCCOc1ccc(C(=O)NCC(=O)NNC(=O)c2ccco2)cc1	none
Cc1ccccc1C(=O)NC1CC(C)(C)NC(C)(C)C1	Chronic BCR inh inconclusive
CN(CC(=O)Nc1ccc(Cl)c(C(F)(F)F)c1)C(=O)Cc1cccs1	TDP1 cell noCPT inconclusive, IL1B secr inh inconclusive, DT40 TDP1 CPT inconclusive
O=C(Cc1ccc(Br)cc1)Nc1ncc([N+](=O)[O-])s1	Chronic BCR inh inconclusive, TDP1 cell noCPT 13µM, IL1B secr inh -54, DT40 TDP1 CPT inconclusive, MCF10A rereplic inconclusive
Cc1c(C)c2ccc(OCC(=O)Nc3ccc(S(N)(=O)=O)cc3)c(C)c2oc1=O	MCF10A rereplic 18.4µM
CCc1n(CC(O)COCC2CC=CCC2)c2ccccc2[n+]1C (stereo not given)	TDP1 cell noCPT inconclusive, DT40 TDP1 CPT inconclusive
N#CC1=C(N)NC(SCc2ccc(Br)cc2)=C(C#N)C12CCCCC2	Chronic BCR inh inconclusive, TDP1 cell noCPT inconclusive, DT40 TDP1 CPT inconclusive, MCF10A rereplic inconclusive
CCCNS(=O)(=O)c1ccc(NC(=O)Cc2cccs2)cc1	none
CC(=O)c1c(NC(=O)c2ccccc2)[nH]c(-c2ccccc2)nc1=S	TDP1 cell noCPT 23µM, DT40 TDP1 CPT inconclusive
COc1ccc2c(c1)C(=O)N1[C@H]3c4cc(C)ccc4OC[C@@H]3[C@H](c3ccccc3)[C@]1(C)C(=O)N2	Chronic BCR inh inconclusive, SW480 rereplic inconclusive, TDP1 cell noCPT 10µM, IL1B secr inh -66, DT40 TDP1 CPT 7.3µM, MCF10A rereplic 15µM
Cc1ccc(OCC(=O)c2cc(C)n(C3CC3)c2C)c([N+](=O)[O-])n1	SW480 rereplic inconclusive, TDP1 cell noCPT 23µM, DT40 TDP1 CPT inconclusive, MCF10A rereplic inconclusive
